Reference: PubChem BioAssay (NCI)
This is part of a sample that, as a whole, favours compounds with a hit. Of some 83,000 tested, about 20% had one in any assay.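 How to read the values: 0–100, growth inhibition (40 = 60% inhibited); 0, no net growth; -100 to 0, cell death (-40 = 40% of starting cells died; -100 = all dead).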 The source made the active and inactive calls. Rule for the calls: active = growth percent below 10; inactive = the rest.

What was measured:
Assay in all cases: NCI-60 one-dose screen, 48 h (100 = growth as untreated, 0 = no growth, -100 = all killed)
Conditions in all cases: 10 µM unless noted
[1] = test system: DU-145 prostate
[2] = test system: K-562 leukemia
[3] = test system: MALME-3M melanoma
[4] = test system: MDA-MB-231 breast
[5] = test system: RXF 393 renal
[6] = test system: SF-268 CNS
[7] = test system: SF-295 CNS
[8] = test system: SF-539 CNS
[9] = test system: UACC-257 melanoma
[10] = test system: M14 melanoma
[11] = test system: HCT-15 colon
[12] = test system: HT29 colon
[13] = test system: SNB-75 CNS
[14] = test system: SNB-19 CNS
[15] = test system: U251 CNS
[16] = test system: PC-3 prostate
[17] = test system: SK-MEL-5 melanoma
[18] = test system: UACC-62 melanoma
[19] = test system: LOX IMVI melanoma
[20] = test system: SK-MEL-28 melanoma

Measured: growth

O=C1N/C(=N/N=C(c2ccccc2)c2ccccc2)S/C1=C\c1ccc(Br)cc1
inactive: [1] 107% | [2] 89.6% | [3] 97.7% | [4] 94.6% | [5] 107% | [6] 99.3% | [7] 96.1% | [8] 110% | [9] 83.5% | [10] 91.8% | [11] 97.8% | [12] 81.8% | [13] 101% | [14] 100% | [15] 91.3% | [16] 89.8% | [17] 97.2% | [18] 79.8% | [19] 98.5% | [20] 112%

CC(=O)OCC(=O)O[C@@H]1C[C@]2(C(C)C)O[C@@]1(C)[C@@H]1CC[C@@H](C)[C@H]1[C@@H]2OC(=O)/C=C/c1ccccc1
inactive: [1] 101% | [2] 67.5% | [3] 101% | [4] 82.9% | [6] 51.5% | [7] 88.8% | [8] 92.4% | [9] 92.5% | [10] 97.2% | [11] 81.4% | [12] 82.3% | [13] 62.3% | [14] 86.6% | [15] 74.7% | [16] 58.6% | [17] 74.4% | [18] 81% | [19] 90.2% | [20] 102%
active: [5] -2.3%

O=C(OCC(O)C(=O)NC12CC3CC(CC(C3)C1)C2)c1cccc(Br)c1 (stereo not given)
inactive: [1] 105% | [2] 89.4% | [3] 101% | [4] 92% | [5] 110% | [6] 103% | [7] 96.9% | [8] 96.2% | [9] 91.1% | [10] 95.5% | [11] 95.2% | [12] 93.5% | [13] 98.5% | [14] 98.2% | [15] 97.5% | [16] 90.1% | [17] 103% | [18] 92.9% | [19] 95.2% | [20] 103%

Cn1cc(-c2csc(-c3cn(CCO)c4ccc(F)cc34)n2)c2cccnc21
inactive: [1] 95.4% | [2] 18.1% | [3] 72.8% | [4] 57.9% | [5] 69.7% | [6] 77.6% | [7] 52.3% | [8] 69.9% | [9] 77.4% | [10] 35.7% | [11] 41.5% | [12] 18.2% | [13] 46.4% | [14] 69.6% | [15] 49.3% | [16] 44.6% | [17] 62.9% | [18] 52.4% | [19] 44.8% | [20] 74.4%

N#C/C(Sc1nc2sc3c(c2c(=O)n1Cc1ccccc1)CCCC3)=C1/SC=C(c2ccc(Cl)cc2)N1c1ccccc1
inactive: [1] 119% | [2] 82.5% | [3] 89.8% | [4] 86.4% | [5] 90.9% | [6] 78% | [7] 88.9% | [8] 72.3% | [9] 108% | [10] 90.5% | [11] 117% | [12] 98.7% | [13] 71.2% | [14] 82.3% | [15] 72.8% | [16] 84.2% | [17] 95.9% | [18] 90.3% | [19] 82.1% | [20] 109%

Cc1nc2ccccc2c(/C=C/c2ccc(Br)cc2)c1C(=O)/C=C/c1ccccc1
inactive: [4] 11.9% | [6] 51.9% | [13] 51.3% | [16] 19.7%
active: [1] -3.75% | [2] 7.54% | [3] -28.4% | [5] -71.3% | [7] 4.22% | [8] -62.7% | [9] -4.07% | [10] 6.49% | [11] -27.3% | [12] -15.1% | [14] -11.6% | [15] -81.9% | [17] 6.82% | [18] -5.46% | [19] -89.6% | [20] 3.46%

CCOC(=O)C1=C(c2ccccc2)N=C2N(c3ccccc3)N=C(C(C)=O)N2C1c1ccc(Br)cc1 (stereo not given)
inactive: [1] 101% | [2] 86.9% | [3] 97.3% | [4] 89.2% | [5] 66.8% | [6] 92.6% | [7] 90.3% | [8] 96.3% | [9] 93.4% | [10] 100% | [11] 92.2% | [12] 85.1% | [13] 85.8% | [14] 88.7% | [15] 98% | [16] 77.6% | [17] 94% | [18] 72.4% | [19] 95.4% | [20] 99.9%

COc1cc(/C=C2\C(=O)N(CCOc3cc(O)c4c(=O)cc(-c5ccccc5)oc4c3)c3ccccc32)cc(OC)c1O
inactive: [1] 94% | [2] 22.6% | [3] 77.6% | [4] 64.2% | [5] 85.9% | [6] 70.6% | [7] 86.6% | [8] 69.9% | [9] 104% | [10] 28.1% | [11] 28% | [12] 136% | [13] 44.9% | [14] 65.3% | [15] 39.7% | [16] 76.2% | [17] 68.1% | [18] 24.6% | [19] 36.7% | [20] 83.6%

CC(C)C(=O)Nc1ncc(C(=O)NCCN(Cc2ccccc2)C(=O)c2ccc(S(=O)(=O)Nc3ccccc3)cc2)s1
inactive: [1] 109% | [2] 98.4% | [3] 111% | [4] 96.5% | [5] 95% | [6] 89.5% | [7] 100% | [8] 89.3% | [9] 105% | [10] 101% | [11] 96.6% | [12] 104% | [13] 78.3% | [14] 97.1% | [15] 97.4% | [16] 94.3% | [17] 90.8% | [18] 89.6% | [19] 104% | [20] 98.4%

Cn1cc(-c2ccc3c(Nc4cccc(NC(=O)Nc5cccc(F)c5)c4)ncnc3c2)cn1
inactive: [1] 41.8% | [3] 27.5% | [4] 41.8% | [6] 46.7% | [8] 20.4% | [9] 63.9% | [10] 41.3% | [11] 37.8% | [12] 32.8% | [13] 43.8% | [14] 65% | [15] 28.4% | [16] 33.6% | [17] 41.4% | [18] 32.4% | [19] 41.9% | [20] 49.6%
active: [2] 4.38% | [5] -13.9% | [7] -13.2%

COC(=O)c1nc(-c2ccc(C)cc2)oc1N1CCOCC1
inactive: [1] 98.1% | [2] 95.6% | [3] 115% | [4] 105% | [5] 89.6% | [6] 98.1% | [7] 99% | [8] 95.9% | [9] 100% | [10] 102% | [11] 84.8% | [12] 86.8% | [13] 84.6% | [14] 94.9% | [15] 100% | [16] 110% | [17] 103% | [18] 88% | [19] 107% | [20] 104%

O=C1/C(=C/c2ccccc2)COc2ccc(O)cc21
inactive: [1] 88.5% | [2] 17.5% | [3] 106% | [4] 92.9% | [5] 105% | [6] 90.6% | [7] 107% | [8] 108% | [9] 98.2% | [10] 85.8% | [11] 57.1% | [12] 62.7% | [13] 99.7% | [14] 93.6% | [15] 55.1% | [16] 84.2% | [17] 97.3% | [18] 86.6% | [19] 89.8% | [20] 103%

COC1=C(OC)C(=O)C(CCCCCCCCCCO)=C(C)C1=O
inactive: [1] 72% | [2] 45.7% | [3] 87% | [4] 42% | [5] 64% | [6] 64.2% | [7] 77.8% | [8] 74% | [9] 46% | [10] 92.7% | [11] 79.7% | [12] 105% | [13] 62.1% | [14] 93% | [15] 58.3% | [16] 69.5% | [17] 45% | [18] 59.4% | [19] 11.5% | [20] 102%

COC(=O)c1c(C)nc(C)c2c1C(=O)C(Br)=C(NCCN1CCOCC1)C2=O
inactive: [1] 112% | [2] 97.4% | [3] 37% | [4] 112% | [5] 106% | [6] 95.3% | [7] 95.8% | [8] 107% | [9] 87.5% | [10] 87.8% | [11] 87.9% | [12] 68.2% | [13] 119% | [14] 101% | [15] 101% | [16] 86.3% | [17] 70.8% | [18] 55.6% | [19] 82.8% | [20] 113%
